Inconclusive results are not listed. Activity calls are given as the source filed them. Unless noted, the call rests on the fitted dose curve; in most records, active means well fitted curve in the direction sought with a large enough effect; inconclusive means small, poorly fitted or top-dose-only effect, or another doubt; inactive means no such curve, though single readings can be large; an effect the other way counts as inactive or inconclusive.
Assays:
[1] = target: Cytochrome P450 3A4 (Homo sapiens) (UniProt P08684); assay: qHTS Assay for Activators of Cytochrome P450 3A4 (AID 885); further: nearly all actives have a fitted effect of over 65% in size
Sequence of Cytochrome P450 3A4 (Homo sapiens) (P08684 whole entry, looked up): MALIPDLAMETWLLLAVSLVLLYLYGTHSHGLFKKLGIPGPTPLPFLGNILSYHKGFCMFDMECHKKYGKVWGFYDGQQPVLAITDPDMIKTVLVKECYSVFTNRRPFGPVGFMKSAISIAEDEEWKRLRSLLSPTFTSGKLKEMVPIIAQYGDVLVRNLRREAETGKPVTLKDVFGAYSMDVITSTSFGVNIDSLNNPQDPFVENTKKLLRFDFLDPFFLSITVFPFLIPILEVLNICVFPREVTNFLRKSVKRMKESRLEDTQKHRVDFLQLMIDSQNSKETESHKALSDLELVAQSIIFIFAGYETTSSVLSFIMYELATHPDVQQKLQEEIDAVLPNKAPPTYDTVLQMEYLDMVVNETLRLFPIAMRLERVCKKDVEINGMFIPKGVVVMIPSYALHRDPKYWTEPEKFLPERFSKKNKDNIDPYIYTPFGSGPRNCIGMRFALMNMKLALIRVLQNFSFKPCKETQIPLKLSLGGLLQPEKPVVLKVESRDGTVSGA
Summary of the method: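 Luminescent readout of luciferin formed from 25 uM Luciferin-PPXE (KM level) by 20 nM CYP3A4 in 200 mM KPO4, with 60 min NADPH-driven reaction at room temperature after 10 min compound exposure. Ketoconazole (57 uM) defined 100% inhibition.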

[2] = Confirmation and Secondary Assay for Modulators of Hemoglobin Beta Chain Splicing at IVS2 654 locus (AID 910);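 further: HeLa cells stably carrying EGFP split by mutant beta-globin IVS2-654 intron; per-well total GFP intensity by laser scanning cytometry after 2-day treatment; % of control where 0% means no effect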
Summary of the method: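 Readout: per-well total peak green fluorescence (488 nm ex, 500–520 nm em) from objects 5–250 µm, reflecting correct splicing of an EGFP-654 reporter. Compounds were applied for 2 days at 37 °C to overnight-plated HeLa EGFP-654 cells; controls were DMSO and 500 nM IVS2-654 PNA.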

[3] = Confirmation and Secondary Assay for Modulators of Hemoglobin Beta Chain Splicing at IVS2 705 locus (AID 930);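 further: HeLa cells stably expressing the EGFP-705 splicing reporter; GFP fluorescence per well restored by corrected splicing of the IVS2-705 intron in EGFP; % of control where 0% means no effect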
Summary of the method: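 Secondary splice-site specificity test uses HeLa expressing CMV-driven EGFP interrupted by IVS2-705; cells were treated 2 days at 37C with 500 nM antisense PNA as positive control.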

[4] = qHTS Assay for Lipid Storage Modulators (AID 1519; calls by dose curve; on activity change, negative = inhibition: on the % scale 0 is the no-effect control and ±100 the full control effect); conditions: Drosophila S3 cells, BODIPY lipid droplet/cell ratio, laser cytometry, cells loaded with oleic acid; for activity change, negative = inhibition: at 57.5 µM (top of the series)
Summary of the method: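 Cells seeded at 5,000 per well were treated with compounds over a concentration series and loaded with oleic acid (400 uM, as added). Lipid droplet fluorescence (488 nm excitation, 500-530 nm channel) was read by laser-scanning cytometry and normalized to 20 uM Triacsin C.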

[5] = measured here: cell count channel max response
[6] = measured here: lipid channel max response

SMILES	Potency [1]	Potency [2]	Potency [3]	activity change, negative = inhibition [4]	max response [4, 5]	max response [4, 6]
COc1cc(O)cc(/C=C/c2ccccc2)c1	inactive	inactive	inactive	5.85% (inactive)	-8.15%	-0.333%
CC(C)=CCC/C(C)=C/COc1ccc2ccc(=O)oc2c1	inactive	inactive	inactive	-1.25% (inactive)	27.3%	28.1%
CN1CCCC1CCO[C@@](C)(c1ccccc1)c1ccc(Cl)cc1 (some centres undefined)		inactive	inactive	-9.48% (inactive)	-21.6%	-28.2%
CC(=O)OCC1OC(Oc2cc(OC(C)=O)c3c(=O)cc(-c4ccc(OC(C)=O)cc4)oc3c2)[C@@H](OC(C)=O)C(OC(C)=O)C1OC(C)=O (some centres undefined)	inactive	inactive	inactive	-3.32% (inactive)	-1.21%	-5.92%
CO/N=C(\C(=O)NC1C(=O)N2C(C(=O)OCOC(=O)C(C)(C)C)=C(/C=C\c3scnc3C)CSC12)c1csc(N)n1 (centres undefined)		inactive	inactive	12.3% (inactive)	-4.33%	11.5%
CC(=O)OCC1=C(C(=O)O)N2C(=O)C(NC(=O)Cc3cccs3)C2SC1 (centres undefined)	inactive	inactive	inactive	9.08% (inactive)	8.85%	22%
CN1CCCC1c1cccnc1 (centres undefined)		inactive	inactive	7.69% (inactive)	11.9%	23.7%
CC1=C2C(=COC(C)C2C)C(=O)C(C(=O)O)=C1O (centres undefined)		inactive	inactive	4.18% (inactive)	-1.22%	4.23%
COc1cc(O)c(C(=O)/C=C/c2ccccc2)c(OC)c1	inactive	inactive	inactive	-11.9% (inactive)	2.78%	-7.25%
CC(=O)OCC(=O)[C@@]1(O)CCC2C3CC(C)C4=CC(=O)C=CC4(C)C3C(O)CC21C (some centres undefined)	inactive	inactive	inactive	2.16% (inactive)	-9.81%	-3.93%
COc1cc(O)c(C(=O)c2ccccc2)cc1O	inactive	inactive	inactive	2.59% (inactive)	7.29%	11.7%
CC(=O)OC1CC2C(C)(C)C(O)CCC2(C)C2CC[C@]3(C)C(=CC(=O)OC3c3ccoc3)C12C (some centres undefined)	inactive	inactive	inactive	-0.0065% (inactive)	-9.39%	-0.419%
CCC(C)(C)C(=O)OC1CC(C)C=C2C=CC(C)C(CCC3CC(O)CC(=O)O3)C21 (centres undefined)		inactive	inactive	-9% (inactive)	2.37%	-4.92%
CC(C)c1c(O)ccc2c1CCC1[C@@](C)(C=O)CCC[C@@]21C (some centres undefined)	inactive	inactive	inactive	-2.8% (inactive)	1.05%	-0.0657%
C=C1CCC(OC(C)=O)/C(C)=C/CC2[C@H]1CC2(C)C (some centres undefined)	inactive	inactive	inactive	1.96% (inactive)	2.53%	5.33%
O=C(CC(=O)c1ccccc1)c1ccccc1	inactive	inactive	inactive	2.34% (inactive)	-0.636%	4.72%

SMILES	Potency [1]	Potency [2]	Potency [3]	activity change, negative = inhibition [4]	max response [4, 5]	max response [4, 6]
COc1c2ccoc2nc2c(OC)c(OCC(O)C(C)(C)O)ccc12 (centres undefined)	inactive	inactive	inactive	9.6% (inactive)	16.9%	29.2%
CC(=O)Oc1cc2c(c(C)c1OC(C)=O)CC=C1[C@]3(C)CC[C@]4(C)CC[C@@](C)(C(=O)O)CC4[C@]3(C)CC[C@]12C (some centres undefined)	inactive	inactive	inactive	-5.08% (inactive)	-7.33%	-12.4%
CC(C)c1c(O)ccc2c1CCC1[C@@](C)(CO)CCC[C@@]21C (some centres undefined)	inactive	inactive	inactive	10.8% (inactive)	14.4%	26.5%
Oc1cc(O)c2c(c1)OC(c1cc(O)c(O)c(O)c1)C(O)C2 (centres undefined)		inactive	inactive	12.8% (inactive)	12.7%	24.8%
C#CCCCCCCCCCCCC(O)CC(O)CO (centres undefined)	inactive	inactive	inactive	15.6% (inactive)	3.34%	18.3%
CC(C)c1ccc2c(c1)CCC1C(C)(C(N)=O)CCCC21C (centres undefined)	inactive	inactive	inactive	-15.9% (inactive)	-2.05%	-18.2%
CCCCC(=O)O[C@@]1(C(=O)CO)C(C)CC2C3CCC4=CC(=O)C=C[C@@]4(C)[C@]3(F)C(O)C[C@]21C (some centres undefined)	inactive	inactive	inactive	-6.08% (inactive)	9.88%	7.08%
CC(C)=CCc1c2c(c(O)c3c(=O)c(O)c(-c4ccccc4)oc13)C=CC(C)(C)O2	inactive	inactive	inactive	0.956% (inactive)	-0.903%	-0.353%
CC1OC(OCC2OC(Oc3c(-c4ccc(O)c(O)c4)oc4cc(O)cc(O)c4c3=O)C(O)C(O)C2O)[C@@H](O)C(O)C1O (some centres undefined)		inactive	inactive	4.3% (inactive)	4.35%	10.1%
COC(=O)CCC(C)C1CCC2C3C(O)C[C@@H]4CC(O)CC[C@@]4(C)C3CC(O)[C@]12C (some centres undefined)		inactive	inactive	2.8% (inactive)	-0.322%	3.42%
O=C(/C=C(\O)c1ccccc1)c1ccccc1O	inactive		inactive	-15.7% (inactive)	-12.9%	-24.5%
CC12CCC3c4ccc(OCc5ccccc5)cc4CCC3C1CC(O)C2O (centres undefined)		inactive	inactive	3.93% (inactive)	2.78%	8.16%
CC(C)C1=CC2=CCC3[C@@](C)(CCC[C@@]3(C)C(=O)O)C2CC1 (some centres undefined)	inactive	inactive	inactive	4.85% (inactive)	5.3%	10.4%
NCCCCC(NC(CCc1ccccc1)C(=O)O)C(=O)N1CCCC1C(=O)O (centres undefined)		inactive	inactive	8.08% (inactive)	11.1%	24.7%
CC(C1OC(C)(C)C(O)C1O)C1CC[C@@]2(C)C3=CCC4C(C)(C)C(=O)CC[C@]4(C)C3CC[C@@]12C (some centres undefined)		inactive	inactive	5.14% (inactive)	-0.971%	3.6%
